Test results published in the supplement of paper PMC10849652.
The full data set covers some 7,900 targets. This sample favours those with a hit. About 0.6% of all pairs of compound and target were hits.

compound: c1cc(OCCN2CCCCC2)cc(-c2n[nH]c3ccc(-c4nnc[nH]4)cc23)c1; assay: log2 fold change, soluble protein after heating vs DMSO (PISA); higher = thermal stabilisation; K562 cells, 10 uM, 30 min; active = over 0.2 and 3.5 SD of the protein, either way, in both replicates (recomputed)
How it was run: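 K562 cells at 2×10^6 cells/mL were treated with 10 μM compound for 30 min. Aliquots were heated for 3 min across 48°C-58°C, pooled, and extracted in PBS with 0.5% NP-40 at 4°C; soluble protein was the supernatant after 21,000xg for 90 min. Soluble protein was quantified by TMTpro 16plex LC-MS/MS with channel sums equalised, and reported as log2 fold change in thermal stability against DMSO controls, with values from duplicates.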

UniProt P0CL80, sequence (P0CL80 whole entry, looked up): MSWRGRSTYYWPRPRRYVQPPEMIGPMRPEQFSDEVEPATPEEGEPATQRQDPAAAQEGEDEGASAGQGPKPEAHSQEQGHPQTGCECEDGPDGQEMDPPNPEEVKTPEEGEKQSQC
UniProt Q7Z4H3, sequence (Q7Z4H3 whole entry, looked up): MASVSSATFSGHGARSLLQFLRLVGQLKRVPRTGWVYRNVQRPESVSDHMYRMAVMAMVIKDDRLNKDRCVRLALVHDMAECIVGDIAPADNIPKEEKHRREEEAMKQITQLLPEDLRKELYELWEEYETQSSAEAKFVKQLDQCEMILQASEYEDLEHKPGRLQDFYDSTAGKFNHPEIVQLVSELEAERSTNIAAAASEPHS
UniProt O14526, sequence (O14526 whole entry, looked up): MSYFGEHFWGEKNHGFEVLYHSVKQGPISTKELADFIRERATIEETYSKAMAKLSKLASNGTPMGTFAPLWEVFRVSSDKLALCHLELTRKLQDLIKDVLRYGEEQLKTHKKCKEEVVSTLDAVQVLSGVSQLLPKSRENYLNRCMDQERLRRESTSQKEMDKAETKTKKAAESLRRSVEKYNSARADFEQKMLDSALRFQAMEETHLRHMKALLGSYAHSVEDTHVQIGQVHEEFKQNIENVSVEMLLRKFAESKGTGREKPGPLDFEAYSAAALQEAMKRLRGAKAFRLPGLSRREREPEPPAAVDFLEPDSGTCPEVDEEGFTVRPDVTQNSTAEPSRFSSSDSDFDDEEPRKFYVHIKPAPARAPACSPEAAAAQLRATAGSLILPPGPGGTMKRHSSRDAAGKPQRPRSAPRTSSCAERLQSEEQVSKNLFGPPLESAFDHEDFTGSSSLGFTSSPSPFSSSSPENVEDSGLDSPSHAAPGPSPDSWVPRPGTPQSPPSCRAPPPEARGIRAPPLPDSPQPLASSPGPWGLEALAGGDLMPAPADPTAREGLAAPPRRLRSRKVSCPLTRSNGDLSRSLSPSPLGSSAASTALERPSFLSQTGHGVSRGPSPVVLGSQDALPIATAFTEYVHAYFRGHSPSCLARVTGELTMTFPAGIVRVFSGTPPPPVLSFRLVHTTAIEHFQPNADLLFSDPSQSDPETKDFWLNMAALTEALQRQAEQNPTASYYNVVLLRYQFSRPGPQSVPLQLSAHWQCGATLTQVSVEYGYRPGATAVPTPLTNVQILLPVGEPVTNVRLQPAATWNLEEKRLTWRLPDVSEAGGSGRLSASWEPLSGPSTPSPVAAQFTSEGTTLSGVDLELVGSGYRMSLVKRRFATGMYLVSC
UniProt P30519, sequence (P30519 whole entry, looked up): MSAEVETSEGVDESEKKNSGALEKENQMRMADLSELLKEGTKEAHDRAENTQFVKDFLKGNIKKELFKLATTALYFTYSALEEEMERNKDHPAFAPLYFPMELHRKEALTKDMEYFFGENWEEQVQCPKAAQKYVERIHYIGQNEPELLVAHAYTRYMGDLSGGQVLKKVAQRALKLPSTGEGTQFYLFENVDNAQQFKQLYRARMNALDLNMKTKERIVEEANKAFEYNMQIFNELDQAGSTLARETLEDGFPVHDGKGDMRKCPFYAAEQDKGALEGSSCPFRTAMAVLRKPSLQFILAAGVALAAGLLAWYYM
UniProt O43524, sequence (O43524 whole entry, looked up): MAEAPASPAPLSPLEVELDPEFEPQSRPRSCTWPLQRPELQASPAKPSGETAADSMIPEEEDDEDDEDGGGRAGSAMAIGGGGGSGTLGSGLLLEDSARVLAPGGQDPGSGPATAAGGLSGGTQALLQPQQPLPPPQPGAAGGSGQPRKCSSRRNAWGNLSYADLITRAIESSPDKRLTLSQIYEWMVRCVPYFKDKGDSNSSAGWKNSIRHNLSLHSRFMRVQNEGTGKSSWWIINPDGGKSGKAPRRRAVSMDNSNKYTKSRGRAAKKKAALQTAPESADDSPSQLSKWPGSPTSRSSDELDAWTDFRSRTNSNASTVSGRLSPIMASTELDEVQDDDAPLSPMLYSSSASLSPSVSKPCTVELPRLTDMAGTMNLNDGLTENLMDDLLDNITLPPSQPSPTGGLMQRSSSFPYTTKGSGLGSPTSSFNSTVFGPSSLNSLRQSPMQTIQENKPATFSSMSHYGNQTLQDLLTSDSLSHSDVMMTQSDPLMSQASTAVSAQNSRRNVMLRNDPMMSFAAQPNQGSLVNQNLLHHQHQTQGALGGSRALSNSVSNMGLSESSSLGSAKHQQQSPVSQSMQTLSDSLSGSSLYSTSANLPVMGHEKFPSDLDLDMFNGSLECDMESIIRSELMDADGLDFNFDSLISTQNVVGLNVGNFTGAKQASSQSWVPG
UniProt Q16774, sequence (Q16774 whole entry, looked up): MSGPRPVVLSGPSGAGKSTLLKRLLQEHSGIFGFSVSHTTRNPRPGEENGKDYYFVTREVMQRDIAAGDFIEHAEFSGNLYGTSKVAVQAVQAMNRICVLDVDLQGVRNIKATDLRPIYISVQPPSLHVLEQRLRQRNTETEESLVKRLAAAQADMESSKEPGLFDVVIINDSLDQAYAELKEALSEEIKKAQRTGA
UniProt P50213, sequence (P50213 whole entry, looked up): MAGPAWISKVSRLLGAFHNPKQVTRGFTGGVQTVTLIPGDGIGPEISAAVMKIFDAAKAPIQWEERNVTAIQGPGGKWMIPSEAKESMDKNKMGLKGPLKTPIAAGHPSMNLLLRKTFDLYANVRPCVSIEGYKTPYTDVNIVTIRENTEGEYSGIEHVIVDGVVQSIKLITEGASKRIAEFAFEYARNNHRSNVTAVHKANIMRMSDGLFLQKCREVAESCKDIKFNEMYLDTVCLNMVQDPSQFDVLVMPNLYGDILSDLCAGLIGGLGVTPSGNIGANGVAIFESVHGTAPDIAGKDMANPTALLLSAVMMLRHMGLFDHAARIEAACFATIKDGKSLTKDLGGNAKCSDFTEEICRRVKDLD
UniProt Q14527, sequence (Q14527 whole entry, looked up): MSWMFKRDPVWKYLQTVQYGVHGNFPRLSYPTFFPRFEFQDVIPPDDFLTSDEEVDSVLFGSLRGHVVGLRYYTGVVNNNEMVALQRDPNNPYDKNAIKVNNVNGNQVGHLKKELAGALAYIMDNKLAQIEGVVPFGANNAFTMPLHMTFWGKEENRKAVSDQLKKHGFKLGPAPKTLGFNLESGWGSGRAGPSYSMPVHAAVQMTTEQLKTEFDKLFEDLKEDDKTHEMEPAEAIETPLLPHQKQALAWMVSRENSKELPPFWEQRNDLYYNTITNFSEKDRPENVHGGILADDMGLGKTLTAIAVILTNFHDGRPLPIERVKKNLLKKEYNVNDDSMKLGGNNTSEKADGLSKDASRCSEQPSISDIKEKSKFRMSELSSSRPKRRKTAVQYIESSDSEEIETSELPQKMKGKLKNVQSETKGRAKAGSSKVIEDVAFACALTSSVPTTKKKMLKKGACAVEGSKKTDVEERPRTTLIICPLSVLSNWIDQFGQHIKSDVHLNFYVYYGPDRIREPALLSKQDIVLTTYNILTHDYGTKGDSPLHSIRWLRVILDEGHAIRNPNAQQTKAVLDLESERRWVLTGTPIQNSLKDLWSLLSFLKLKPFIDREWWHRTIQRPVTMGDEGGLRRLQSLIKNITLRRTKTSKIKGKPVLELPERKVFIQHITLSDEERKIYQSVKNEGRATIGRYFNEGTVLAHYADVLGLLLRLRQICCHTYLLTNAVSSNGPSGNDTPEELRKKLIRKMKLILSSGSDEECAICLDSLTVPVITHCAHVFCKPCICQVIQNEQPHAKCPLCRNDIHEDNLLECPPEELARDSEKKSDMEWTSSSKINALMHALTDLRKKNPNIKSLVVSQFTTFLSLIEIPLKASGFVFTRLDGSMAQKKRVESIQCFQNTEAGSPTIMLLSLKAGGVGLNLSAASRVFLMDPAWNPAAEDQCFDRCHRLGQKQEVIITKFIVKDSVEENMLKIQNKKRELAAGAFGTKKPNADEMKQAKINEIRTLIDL
UniProt Q9H0R4, sequence (Q9H0R4 whole entry, looked up): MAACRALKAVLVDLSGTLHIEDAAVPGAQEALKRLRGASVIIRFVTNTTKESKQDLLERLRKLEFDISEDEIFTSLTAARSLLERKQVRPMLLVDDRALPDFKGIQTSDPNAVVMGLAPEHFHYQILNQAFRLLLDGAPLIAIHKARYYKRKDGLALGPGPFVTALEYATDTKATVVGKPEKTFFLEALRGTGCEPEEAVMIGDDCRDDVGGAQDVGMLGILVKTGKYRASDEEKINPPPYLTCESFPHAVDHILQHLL
UniProt O94925, sequence (O94925 whole entry, looked up): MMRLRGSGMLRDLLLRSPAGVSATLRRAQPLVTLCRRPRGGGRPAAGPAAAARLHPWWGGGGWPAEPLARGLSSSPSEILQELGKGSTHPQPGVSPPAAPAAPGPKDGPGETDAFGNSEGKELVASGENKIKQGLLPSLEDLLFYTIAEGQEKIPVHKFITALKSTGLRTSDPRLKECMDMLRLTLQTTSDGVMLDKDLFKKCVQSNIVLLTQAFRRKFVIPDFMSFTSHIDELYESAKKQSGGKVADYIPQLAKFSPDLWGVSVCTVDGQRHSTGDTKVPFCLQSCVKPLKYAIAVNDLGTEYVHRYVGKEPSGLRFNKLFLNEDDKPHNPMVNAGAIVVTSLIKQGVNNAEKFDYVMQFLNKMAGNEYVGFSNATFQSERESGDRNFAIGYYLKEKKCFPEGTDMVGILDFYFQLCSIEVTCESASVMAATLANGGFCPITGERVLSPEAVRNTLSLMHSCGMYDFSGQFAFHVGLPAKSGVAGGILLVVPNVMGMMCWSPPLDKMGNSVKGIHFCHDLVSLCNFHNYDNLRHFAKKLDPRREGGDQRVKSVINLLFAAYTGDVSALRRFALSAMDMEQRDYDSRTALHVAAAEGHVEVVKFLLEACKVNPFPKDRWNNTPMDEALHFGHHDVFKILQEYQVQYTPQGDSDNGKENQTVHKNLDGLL
UniProt Q01628, sequence (Q01628 whole entry, looked up): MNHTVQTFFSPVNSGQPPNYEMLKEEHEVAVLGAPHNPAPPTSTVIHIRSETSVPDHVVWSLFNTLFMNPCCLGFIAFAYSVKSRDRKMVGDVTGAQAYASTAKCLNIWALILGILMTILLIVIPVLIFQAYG
UniProt Q96HJ9, sequence (Q96HJ9 whole entry, looked up): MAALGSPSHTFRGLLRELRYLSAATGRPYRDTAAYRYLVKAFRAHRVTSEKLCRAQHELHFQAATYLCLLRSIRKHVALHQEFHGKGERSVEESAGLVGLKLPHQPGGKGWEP

log2 fold change, inactive:
FHOD1 (UniProt Q9Y613) -0.085
GUK1 isoform 2 (UniProt Q16774) 0.122
H2AZ1 (UniProt P0C0S5) -0.032
GABARAPL2 (UniProt P60520) 0.015
HLTF (UniProt Q14527) -0.101
FMC1 (UniProt Q96HJ9) -0.053
GALNT11 (UniProt Q8NCW6) 0.002
HMOX2 (UniProt P30519) -0.03
GUSB (UniProt P08236) -0.059
FBXO3 (UniProt Q9UK99) -0.12
FCHO1 (UniProt O14526) 0.302
GHDC (UniProt Q8N2G8) -0.03
GLUL (UniProt P15104) -0.087
HNRNPK isoform 2 (UniProt P61978) -0.038
HOOK3 (UniProt Q86VS8) -0.05
GLRX3 (UniProt O76003) -0.024
HIST2H3A (UniProt Q71DI3) -0.02
GLS (UniProt O94925) -0.032
IDH3A (UniProt P50213) 0.011
HDDC2 (UniProt Q7Z4H3) -0.041
GTF3C4 (UniProt Q9UKN8) -0.019
IFI30 (UniProt P13284) -0.028
FOXO3 (UniProt O43524) 0.035
GPX4 (UniProt P36969) -0.049
FUT8 (UniProt Q9BYC5) 0.027
HADHA (UniProt P40939) -0.007
GAGE12F (UniProt P0CL80) -0.08
GTPBP6 (UniProt O43824) -0.011
GCDH (UniProt Q92947) 0.009
IFITM3 (UniProt Q01628) -0.164
FIS1 (UniProt Q9Y3D6) -0.006
FERMT3 (UniProt Q86UX7) -0.02
HDHD2 (UniProt Q9H0R4) -0.012
